Screening results (PubChem BioAssay)
Shown are actives, neighbours in structure and some others; about 7.4% of the full set was active somewhere.
NPC1 promoter act: NPC1 promoter activation; AID 485313; 320,000 compounds, 2.4% hits; Huh7 NPC1 promoter luciferase reporter, 24 h; Potency, µM (highest dose often 9.22 µM), for inactives: at the top dose activation, most hits filed as activators; also: % of control where 0% means no effect; nearly all actives have a fitted effect of over 60% in size
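NPC1 promoter–luciferase Huh7 cells; 24 h compound; luminescence.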
Luc counter: Kinase-Glo luciferase inhibition (counter-screen); 200,000 compounds, 0.28% hits; Kinase-Glo luciferase, ATP luminescence, 8 min; Q27757; Potency, µM (series often up to 38.3 µM), for the others: at the top dose activity change, negative = inhibition, usual class: inhibitors; also: % is scaled to controls: 0 for no effect and ±100 for the full control effect; nearly all actives have a fitted effect of over 60% in size
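Kinase-Glo luciferase light output from ATP and luciferin was measured with 10 uM ATP, within the enzyme's linear range. Buffer: 50 mM imidazole pH 7.2, 50 mM KCl, 7 mM MgCl2, 0.01% Tween 20, 0.05% BSA; luminescence read after 8 min at ambient temperature.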
ELG1 genotoxic: genotoxicity induction in ELG1-luciferase HEK293T cells; HEK293T ELG1-luciferase reporter, luminescence, 16 h; Potency, µM (doses to about 46 µM), inactives show at the top dose activity change, positive = activation, actives largely listed as activators; 330,000 compounds, 1.3% hits; also: % of control where 0% means no effect; nearly all actives have a fitted effect of over 60% in size
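16 hr compound incubation (37 °C, 5% CO2) of HEK293T cells carrying luciferase-tagged ELG1; luciferase then measured by ONE-Glo luminescence after 30 min at RT.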
SMN2 splice enh: enhancers of SMN2 splice variant expression; HEK293 SMN2-luciferase splicing reporter, luminescence, 30-36 h; Potency, µM (series often up to 46.1 µM), for the others: top-dose activity change, positive = activation, actives largely listed as activators; 210,000 compounds, 2.8% hits; AID 1458; also: % of control where 0% means no effect; nearly all actives have a fitted effect of over 55% in size
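HEK293 cells carry an SMN2 minigene-luciferase reporter in which exon 7 inclusion puts luciferase in frame. Cells were seeded at 2000 cells/well, attached for 10-12 hours, then exposed to compounds for 30-36 hours at 37C before ONE-Glo luminescence.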
Rab9 promoter act: Rab9 promoter activation | Huh7 Rab9 promoter-luciferase reporter, luminescence, 24 h | AID 485297 | 320,000 compounds, 2.8% hits | Potency, µM (highest dose often 9.22 µM), for the others: at the top dose activation, negative = inhibition, hits mostly activators; also: % of control where 0% means no effect; nearly all actives have a fitted effect of over 60% in size
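Luminescence read-out: Huh7 cells stably expressing Rab9-luciferase, treated 24 h with compound at 37 °C, then lysed with luciferase reagent for 10 min at ambient before reading.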
FLuc counter: counter-screen for miR-21 project: firefly luciferase inhibitors or activators | Potency, µM (doses to about 57.5 µM), for inactives: at the highest dose activity change, negative = inhibition, most hits filed as inhibitors | purified FLuc, Km substrates, luminescence inhibition | 360,000 compounds, 6.9% hits | P08659 | AID 588342;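 also: plate controls were vehicle for no effect and reference inhibitor for full effect; nearly all actives have a fitted effect of over 55% in size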
Target sequence (P08659 whole entry, looked up): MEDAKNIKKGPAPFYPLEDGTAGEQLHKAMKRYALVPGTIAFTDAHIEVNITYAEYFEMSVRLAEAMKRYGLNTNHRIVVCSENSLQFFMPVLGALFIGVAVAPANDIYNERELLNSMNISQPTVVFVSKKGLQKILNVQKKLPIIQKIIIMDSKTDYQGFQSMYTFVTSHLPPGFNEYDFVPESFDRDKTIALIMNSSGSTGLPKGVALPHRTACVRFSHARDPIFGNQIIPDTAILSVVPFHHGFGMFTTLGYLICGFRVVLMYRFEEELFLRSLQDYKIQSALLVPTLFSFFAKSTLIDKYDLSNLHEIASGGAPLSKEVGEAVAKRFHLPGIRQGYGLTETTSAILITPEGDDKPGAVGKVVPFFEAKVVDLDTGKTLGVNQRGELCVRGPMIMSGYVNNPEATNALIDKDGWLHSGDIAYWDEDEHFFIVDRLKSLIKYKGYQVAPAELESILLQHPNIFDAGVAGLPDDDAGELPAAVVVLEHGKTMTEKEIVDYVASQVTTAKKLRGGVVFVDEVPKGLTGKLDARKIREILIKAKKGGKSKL
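Purified P. pyralis luciferase, 10 nM final, with Km-level 10 uM D-luciferin and 10 uM ATP in 50 mM Tris acetate pH 7.5, 10 mM Mg acetate, 0.01% Tween-20, 0.05% BSA; 6-point qHTS titration about 60 µM downward; luminescence read.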
Starred values were filed as active, the others as inactive; ? = inconclusive; / = not tested or not shown; [ ] = remark or other dose. Calls follow the shape of the dose curve; as a rule, active = well fitted curve in the direction sought with a large enough effect; inconclusive = small, poorly fitted or top-dose-only effect, or another doubt; inactive = no such curve, though single readings can be large; an effect the other way counts as inactive or inconclusive. Potency is read from the fitted curve at half-maximal effect.

SMILES	NPC1 promoter act	Luc counter	ELG1 genotoxic	SMN2 splice enh	Rab9 promoter act	FLuc counter
O=S(=O)(Nc1cccc(-c2ccc(N3CCCCC3)nn2)c1)c1ccc(Cl)s1	/	/	/	/	/	1.2µM*
Cc1ccc(NC(=O)c2ccc3ccccc3n2)cc1S(=O)(=O)N(C)C	?	-0.2%	?	22.4µM*	2.82µM*	4.26µM*
CCCCC(=O)Nc1cc(C)c(O)c(-c2nc3ncccc3o2)c1	/	/	/	12.0%	/	1.2%
COc1ccc(/C=N/NC(=O)c2nc(-c3ccccc3)n(-c3ccccc3)n2)cc1OC	-8.2%	1.4%	-0.3%	-2.1%	6.6%	16.9µM*
O=C(CC1C(=O)N(c2ccc(F)cc2)C(=O)N1Cc1cccnc1)Nc1ccc(F)cc1 (stereo not given)	/	/	/	/	/	-5.7%
COc1ccc2[nH]cc(CCNc3nc(-c4ccc(C(=O)N(C)C)cc4)nc4ccccc34)c2c1	/	-15.4%	/	11.2µM*	/	/
NNC(=O)c1ccc(COc2ccc3ccccc3c2)cc1	?	/	1.0%	/	18.0%	6.01µM*
COc1ccc(-c2cc(OC(=O)c3ccccc3Cl)c3c(C)oc(C)c3c(=O)c2)cc1OC	/	/	/	4.8%	/	-8.1%
N#C/C(=C(/O)c1cccc(F)c1)c1nc2ccccc2s1	?	/	9.0%	/	?	19µM*
CC(=O)NS(=O)(=O)c1ccc(NC(=O)c2oc3c(Cl)cccc3c2C)cc1	-0.6%	/	-1.2%	/	1.8%	13.5µM*
CCN(CC)c1nn2c(=O)c(C(=O)NCc3ccc(F)cc3)cnc2s1	/	/	/	/	/	6.0%
CC1(OC(=O)C2CCCC2)C(=O)C=C2C=C(c3ccsc3)N(c3ccc(CO)cc3)C=C2C1=O (stereo not given)	/	-5.2%[7.66 µM]	/	-1.0%[9.22 µM]	/	/
c1ccc2sc(-c3ccc4c(c3)OCO4)nc2c1	0.562µM*	12.6µM*	0.581µM*	7.08µM*	0.316µM*	0.536µM*
O=C(CSCc1ccccc1Cl)Nc1ccc2c(c1)OCCO2	1.78µM*	-1.2%	?	45.1%	1.58µM*	6.75µM*
Cc1cc(C)cc(N2CCn3c2nc2c3c(=O)n(Cc3ccc(Cl)cc3)c(=O)n2C)c1	/	/	/	/	/	-7.0%
O=C1c2ccccc2C(=O)N1CCc1c[nH]c2ccccc12	?	-4.2%	?	/	3.55µM*	6.75µM*
CCOc1ccc(C(=O)NCC(=O)N2CCCCCCC2)cc1	-0.9%	/	-1.5%	/	-0.4%	-3.3%
CC(C)c1ccc2oc(-c3cc(N)ccc3O)nc2c1	0.891µM*	-11.1%	?	24.5%	?	0.151µM*
O=C(COc1ccc(-c2ccccc2)cc1)N/N=C/c1cc(O)ccc1Br	0.4%	-2.8%	0.2%	1.6%[1.84 µM]	1.1%	10.7µM*
CCCC[C@@H]1C[C@H]1C(NC(=O)c1ccco1)c1ccccc1 (stereo not given in full)	/	-2.9%	/	-24.9%	/	/
Fc1ccc(/C=C\c2nccc3c2[nH]c2ccccc23)cc1	20.4%	-8.7%	8.8%	16.2%	18.1%	5.36µM*
CCC(=O)Nc1ccc(NC(=O)c2ccco2)cc1	2.82µM*	-29.3%	?	27.3%	2.82µM*	19µM*
C/C(=N\NC(=O)c1cccs1)c1ccc2c(c1)OCO2	?	-0.8%	?	?	?	?
Cc1cc(C)c2nc(N3CCCC(C(=O)NCc4ccccc4F)C3)sc2c1 (stereo not given)	/	/	/	15.2%	/	-0.6%
COC(=O)c1ccc(NC(=O)CSc2ccccc2)cc1	18.5%	1.0%	?	17.2%	?	26.9µM*
SMILES	NPC1 promoter act	Luc counter	ELG1 genotoxic	SMN2 splice enh	Rab9 promoter act	FLuc counter
CCOC(=O)Cn1c(=O)c2c(nc3n2CCN3c2ccc(C)cc2)n(C)c1=O	1.0%	-7.3%	-5.7%	18.3%	-2.6%	0.8%
C/C(=N\NC(=O)c1ccc(NS(=O)(=O)c2cccs2)cc1)c1cccs1	-5.9%	1.9%	3.5%	-4.7%	2.1%	-19.4%
COc1ccc(N(CC(=O)N2CCc3ccccc3C2)S(=O)(=O)c2ccc(C)cc2)cc1Cl	/	/	/	-12.2%	/	-11.7%
Cn1cc(/C=C/C(=O)N2CCCC(C(=O)c3ccc(C(C)(C)C)cc3)C2)cn1 (stereo not given)	0.5%	-2.7%	-3.8%	/	-0.7%	16.9µM*
CSc1ccc(/C=N/n2c(C)cc(C)cc2=O)cc1	?	-9.3%	10.3µM*	?	2.82µM*	15.1µM*
CN(c1ccc(C(=O)Nc2ccc3c(c2)OCCO3)cc1)S(C)(=O)=O	2.24µM*	-11.7%	?	11.2µM*	1.58µM*	7.57µM*
Cc1nn(Cc2c(Cl)cccc2Cl)c(C)c1NC(=O)/C=C/c1cnn(C)c1C	-4.1%	-0.4%	-1.1%	-20.9%	3.3%	-1.3%
Cc1ccc(C(=O)OCc2cc3ccccc3[nH]c2=O)cc1	-0.4%	-0.6%	2.2%	17.1%	-5.0%	3.1%
O=C(c1cc2cc3ccc(Cl)cc3nc2o1)N1CCCCCC1	2.51µM*	/	?	/	3.55µM*	2.69µM*
CC(C)C(=O)NCCc1c[nH]c2ccccc12	6.3%	-3.4%	1.1%	1.5%	0.3%	-6.1%
On1c(-c2ccccc2)nc2ccc(Cl)cc21	?	-3.9%	7.6%	12.6µM*	?	16.9µM*
Nc1ccc(-c2c3ccccc3nc3ccccc23)cc1	1.0%	/	-2.2%	/	1.2%	-0.7%
O=C(Cn1nnc(-c2ccccc2F)n1)N1CCCCC1	3.16µM*	/	?	/	2.51µM*	?
C/C=C(\C)[C@H](O)C[Si](C)(C)c1ccccc1	/	2.7%	/	0.5%	/	/
CC(C)(C)c1ccc(OCc2ccc(C(=O)NCc3cccnc3)o2)cc1	2.82µM*	-0.6%	?	?	1.26µM*	16.9µM*
COc1ccc(-c2cc(=O)c3ccccc3[nH]2)cc1	4.3%	-0.8%[39.9 µM]	3.6%	-6.7%	-0.4%	?
COC(=O)Cc1ccc(NC(=S)N2CCN(c3ccc(OC)cc3)CC2)cc1	-1.5%	4.5%	-3.9%	-46.1%	-1.9%	4.5%
O=C(N/N=C/c1ccccn1)c1cc(C2CC2)nc2ccccc12	2.1%	/	2.4%	/	-3.2%	-0.6%
Cc1csc2c(N3CCN(C(=O)Nc4ccccc4)CC3)ncnc12	-1.4%	/	-6.4%	/	-17.8%	?
O=C(Nc1ccc(Cl)cc1)C1CCC(CNS(=O)(=O)c2ccc(Br)s2)CC1 (stereo not given)	/	/	/	-25.7%	/	7.4%
